Values joined by “and” are separate entries in the source; they are usually repeats but may differ in a detail not shown here. Equal values may be shown once. Records with an inconclusive call do not appear. Entries that show only a call come without a potency. The source holds several records for some structures; these can differ, active in one and inactive in another. Active and inactive are the calls of the source. Unless noted, calls follow the shape of the dose curve; as a rule, active = well fitted curve in the direction sought with a large enough effect in the repeat runs; inconclusive = weak or mixed curves; inactive = no such curve, though single readings can be large; an effect the other way counts as inactive or inconclusive.
What was measured:
[1] = qHTS assay for small molecule agonists of the p53 signaling pathway (AID 651631; calls by dose curve; also: nearly all actives have a fitted effect of over 15% in size; also: potency is read from the fitted curve at half-maximal effect)
Outline: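 Beta-lactamase reporter activity under p53 response elements was quantified in HCT-116 cells by FRET fluorescence, following 16 h incubation with test compounds at 37 °C and 2 h substrate development at room temperature.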

[2] = qHTS assay for small molecules that induce genotoxicity in human embryonic kidney cells expressing luciferase-tagged ATAD5 (AID 651632); also: nearly all actives have a fitted effect of over 15% in size
Outline: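 Test compounds were delivered by pin tool onto HEK293T reporter cells (2,000/well) expressing ATAD5 fused to luciferase. After 16 hr at 37C, 5% CO2, Amplite was added for 30 min at room temperature and luminescence was measured.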

[3] = qHTS assay for small molecule agonists of the p53 signaling pathway - cell viability (AID 651633; calls by dose curve;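 also: p53RE-bla HCT reporter cells with a stable beta-lactamase p53 reporter; series mostly up to about 83 µM; nearly all actives have a fitted effect of over 30% in size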)
Outline: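 Viability counter-read: CellTiter-Glo luminescence (30 min, room temperature) in the same p53RE-bla plates. These plates had been exposed to compounds for 16 h at 37 C.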

[4] = qHTS assay for small molecule disruptors of the mitochondrial membrane potential - cell viability (AID 720634; calls by dose curve;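 also: human HepG2 liver cancer cells; series mostly up to about 83 µM; nearly all actives have a fitted effect of over 20% in size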)
Outline: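 Same-well counter-screen: following the MMP dye addition, CellTiter-Glo was added to 1 hr compound-treated HepG2 cells and luminescence read after 30 min at room temperature.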

[5] = qHTS assay for small molecule disruptors of the mitochondrial membrane potential (AID 720635); also: potency is read from the fitted curve at half-maximal effect
Outline: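 Mitochondrial membrane potential tracked with Mito-MPS dye, red aggregates (ex 540/em 590 nm) against green monomers (ex 490/em 535 nm). Compound treatment 1 hr at 37C, dye 30 min in HepG2.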

[6] = qHTS assay to test for compound auto fluorescence at 590 nm (red) in HepG2 cells (AID 720674); also: potency is read from the fitted curve at half-maximal effect
Outline: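 Red autofluorescence (Ex/Em 540/590 nm, Rose Bengal sodium equivalents) was measured in HepG2 cells, 2,000 per well in MEM plus 10% FBS, plated overnight at 37 C. Readings were taken 1 hr after adding 23 nL compound or DMSO, at 37 C and 5% CO2.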

[7] = qHTS assay to test for compound auto fluorescence at 535 nm (green) in HepG2 cells (AID 720675); also: potency is read from the fitted curve at half-maximal effect
[8] = qHTS assay to test for compound auto fluorescence at 460 nm (blue) in HEK293 cells (AID 720678)
Outline: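 Blue-channel (Ex/Em 405/460 nm) intensity measured in HEK293 cultures after overnight compound exposure at 37C; signal expressed relative to triamterene. Cells plated 2,000 per well in 10% dialyzed FBS medium and allowed 4-5 hr to attach.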

[9] = qHTS assay to test for compound auto fluorescence at 590 nm (red) in HEK293 cells (AID 720679); also: potency is read from the fitted curve at half-maximal effect
Outline: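 Red-channel autofluorescence (Ex/Em 540/590 nm; Rose Bengal sodium reference) was measured after overnight 37C, 5% CO2 exposure of attached HEK293 cells, 2,000 per well in medium with 10% dialyzed FBS.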

[10] = qHTS assay to test for compound auto fluorescence at 535 nm (green) in HEK293 cells (AID 720680); also: potency is read from the fitted curve at half-maximal effect
[11] = qHTS assay to test for compound auto fluorescence at 460 nm (blue) in HEK293 cell free culture (AID 720681)
Outline: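 Blue fluorescence (Ex 405/Em 460 nm, triamterene-equivalent) was read immediately after pin transfer of compound or DMSO into medium (DMEM, 10% FBS) without cells.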

[12] = qHTS assay to test for compound auto fluorescence at 535 nm (green) in HEK293 cell free culture (AID 720682); also: potency is read from the fitted curve at half-maximal effect
Outline: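 Each library compound, or DMSO control, is added by pintool to medium alone, comprising DMEM and 10% FBS. Emission at 535 nm following 485 nm excitation is quantified against fluorescein.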

[13] = qHTS assay to test for compound auto fluorescence at 590 nm (red) in HEK293 cell free culture (AID 720683); also: potency is read from the fitted curve at half-maximal effect
Outline: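 Red-channel autofluorescence of compounds in culture medium (DMEM, 10% FBS), no cells, measured at 540/590 nm. Rose Bengal sodium is the reference fluorophore for equivalence.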

[14] = qHTS assay to test for compound auto fluorescence at 590 nm (red) in HepG2 cell free culture (AID 720684); also: potency is read from the fitted curve at half-maximal effect
Outline: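 No cells present: MEM + 10% FBS only. Compound pinned in, red label read (540/590 nm). Activity = fluorescence equivalent to Rose Bengal sodium.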

[15] = qHTS assay to test for compound auto fluorescence at 460 nm (blue) in HepG2 cell free culture (AID 720685)
Outline: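 Cell-free plates of MEM plus 10% FBS received 23 nL compound or DMSO vehicle; blue-channel (405/460 nm) intensity scored against triamterene as reference fluorophore.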

[16] = qHTS assay to test for compound auto fluorescence at 535 nm (green) in HepG2 cell free culture (AID 720686)
[17] = qHTS assay to test for compound auto fluorescence at 460 nm (blue) in HepG2 cells (AID 720687)
Outline: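 Blue-channel autofluorescence (Ex/Em 405/460 nm, triamterene-equivalent) was measured after 1 hr compound exposure at 37 C, 5% CO2. Cells were HepG2, plated overnight at 37 C in MEM plus 10% FBS.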

[18] = biological target: Glucocorticoid receptor (Homo sapiens) (UniProt P04150); experiment: qHTS assay to identify small molecule agonists of the glucocorticoid receptor (GR) signaling pathway (AID 720691; active = well fitted activation curve with a large enough effect in the signal ratio in the repeat runs, not every such curve was filed as active; the % refers to the signal ratio)
Outline: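 A HeLa cervical cancer line expressing GR and a glucocorticoid response element-driven beta-lactamase gene is treated with compounds for 18 h; LiveBLAzer B/G FRET substrate is then applied and fluorescence read.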

[19] = biological target: Glucocorticoid receptor (Homo sapiens) (UniProt P04150); experiment: qHTS assay to identify small molecule antagonists of the glucocorticoid receptor (GR) signaling pathway (AID 720692; active = well fitted inhibition curve with a large enough effect in the signal ratio in the repeat runs, not every such curve was filed as active; the % refers to the signal ratio)
Outline: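 GRE-bla HeLa line, dex-stimulated (5 nM final). Compound exposure 18 h, 37 C. Beta-lactamase FRET read after 2 h RT substrate.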

[20] = qHTS assay for small molecules that induce genotoxicity in human embryonic kidney cells expressing luciferase-tagged ATAD5 - cell viability (AID 651634; calls by dose curve; also: nearly all actives have a fitted effect of over 25% in size)
Outline: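 Quantitative high-throughput format. HEK293T cells expressing ATAD5 fused to luciferase were plated at 2,000 cells/well and treated 15.5 hr with compound versus DMSO. Viability was determined by fluorescent live-cell protease substrate, 30 min at 37C.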
Tags tell the direction and shape of the fitted curve or compound fluorescence and quenching.

Sequence of Glucocorticoid receptor (Homo sapiens) (P04150 whole entry, looked up): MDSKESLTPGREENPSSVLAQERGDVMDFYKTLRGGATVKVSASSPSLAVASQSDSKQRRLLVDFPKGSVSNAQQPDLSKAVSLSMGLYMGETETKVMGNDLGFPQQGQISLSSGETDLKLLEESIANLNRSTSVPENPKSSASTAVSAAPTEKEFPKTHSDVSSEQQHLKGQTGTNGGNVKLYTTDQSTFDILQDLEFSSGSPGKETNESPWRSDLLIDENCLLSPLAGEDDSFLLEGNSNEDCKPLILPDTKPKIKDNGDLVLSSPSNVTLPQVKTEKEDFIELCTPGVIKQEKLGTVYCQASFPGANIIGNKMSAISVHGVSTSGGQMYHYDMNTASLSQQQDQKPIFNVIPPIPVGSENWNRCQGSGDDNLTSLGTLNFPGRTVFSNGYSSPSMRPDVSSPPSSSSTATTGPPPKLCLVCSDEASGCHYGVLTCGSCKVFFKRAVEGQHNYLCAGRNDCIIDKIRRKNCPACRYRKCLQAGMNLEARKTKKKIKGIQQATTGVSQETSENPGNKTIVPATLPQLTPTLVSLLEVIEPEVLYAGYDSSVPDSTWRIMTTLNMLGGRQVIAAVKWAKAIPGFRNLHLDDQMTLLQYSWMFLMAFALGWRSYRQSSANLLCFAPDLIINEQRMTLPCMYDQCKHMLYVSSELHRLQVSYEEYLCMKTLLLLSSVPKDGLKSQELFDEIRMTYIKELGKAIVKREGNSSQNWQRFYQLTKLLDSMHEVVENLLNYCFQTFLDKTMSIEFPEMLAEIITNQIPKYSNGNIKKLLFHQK

O=[Se](O)O
Potency [1]: 24.4 µM (active) and inactive | Potency [2]: inactive | Potency [3]: inactive | Potency [4]: inactive | Potency [5]: 8.64 µM (active) and inactive | Potency [6]: inactive | Potency [7]: inactive | outcome [8]: inactive | Potency [9]: inactive | Potency [10]: inactive | Potency [11]: inactive | Potency [12]: inactive | Potency [13]: inactive | Potency [14]: inactive | Potency [15]: inactive | Potency [16]: inactive | Potency [17]: inactive

COC(=O)C(C)Oc1ccc(Oc2ncc(C(F)(F)F)cc2Cl)cc1 (configuration not stated)
Potency [1]: inactive | Potency [2]: inactive | Potency [3]: inactive | Potency [4]: inactive | Potency [5]: inactive | Potency [6]: inactive | Potency [7]: inactive | outcome [8]: inactive | Potency [9]: inactive | Potency [10]: inactive | Potency [11]: inactive | Potency [12]: inactive | Potency [14]: inactive | Potency [15]: inactive | Potency [16]: inactive | Potency [17]: inactive

Clc1ccc(Sc2cc(Cl)c(Cl)cc2Cl)cc1
Potency [1]: inactive | Potency [2]: inactive | Potency [3]: inactive | Potency [4]: inactive | Potency [5]: 1.68 µM (active) and 864 nM (active) | Potency [6]: inactive | Potency [7]: inactive | outcome [8]: inactive | Potency [9]: inactive | Potency [10]: inactive | Potency [11]: inactive | Potency [12]: inactive | Potency [13]: inactive | Potency [14]: inactive | Potency [15]: inactive | Potency [16]: inactive | Potency [17]: inactive | Potency [18]: inactive | Potency [19]: inactive

C1CN(SSN2CCOCC2)CCO1
Potency [1]: inactive | Potency [2]: inactive | Potency [3]: inactive | Potency [4]: inactive | Potency [5]: 61.1 µM (active) | Potency [6]: inactive | Potency [7]: inactive | outcome [8]: inactive | Potency [9]: inactive | Potency [10]: inactive | Potency [11]: inactive | Potency [12]: inactive | Potency [13]: inactive | Potency [14]: inactive | Potency [15]: inactive | Potency [16]: inactive | Potency [17]: inactive | Potency [18]: inactive

Nc1ccc2c(O)cc(S(=O)(=O)O)cc2c1
Potency [1]: 4.86 µM (active) and 2.43 µM (active) | Potency [2]: inactive | Potency [3]: inactive | Potency [20]: inactive | Potency [4]: inactive | Potency [6]: inactive | Potency [7]: inactive | outcome [8]: inactive | Potency [9]: inactive | Potency [10]: inactive | Potency [11]: inactive | Potency [12]: inactive | Potency [13]: inactive | Potency [14]: inactive | Potency [16]: inactive | Potency [18]: inactive

Oc1c(Cl)ccc(Cl)c1Cl
Potency [1]: inactive | Potency [2]: inactive | Potency [3]: inactive | Potency [5]: 4.32 µM (active) and 61.1 µM (active) | Potency [6]: inactive | Potency [7]: inactive | outcome [8]: inactive | Potency [9]: inactive | Potency [10]: inactive | Potency [11]: inactive | Potency [12]: inactive | Potency [13]: inactive | Potency [14]: inactive | Potency [15]: inactive | Potency [17]: inactive | Potency [18]: inactive | Potency [19]: inactive

Cc1ccc(C(C)(C)C)cc1
Potency [1]: inactive | Potency [2]: inactive | Potency [3]: inactive | Potency [4]: inactive | Potency [5]: inactive | Potency [6]: inactive | Potency [7]: inactive | outcome [8]: inactive | Potency [9]: inactive | Potency [10]: inactive | Potency [11]: inactive | Potency [12]: inactive | Potency [14]: inactive | Potency [15]: inactive | Potency [17]: inactive

Cc1ccc([N+](=O)[O-])c(C)c1
Potency [1]: inactive | Potency [2]: inactive | Potency [3]: inactive | Potency [4]: inactive | Potency [5]: inactive | Potency [6]: inactive | Potency [7]: inactive | outcome [8]: inactive | Potency [9]: inactive | Potency [10]: inactive | Potency [11]: inactive | Potency [12]: inactive | Potency [14]: inactive | Potency [15]: inactive | Potency [17]: inactive | Potency [18]: inactive | Potency [19]: inactive

O=C1OC2(c3ccccc31)c1cc(I)c(O)c(I)c1Oc1c2cc(I)c(O)c1I
Potency [1]: inactive | Potency [2]: inactive | Potency [3]: inactive | Potency [4]: inactive | Potency [6]: 11.2 µM (active) and 20 µM (active) and 17.8 µM (active) | Potency [7]: 14.1 µM (active) and 10 µM (active) and 17.8 µM (active) | outcome [8]: inactive | Potency [9]: 17.8 µM [fluorescent] (active) [middle of 4 runs] | Potency [10]: 10 µM [fluorescent] (active) and 14.1 µM [fluorescent] (active) and 17.8 µM [fluorescent] (active) | Potency [11]: inactive | Potency [12]: 12.6 µM [fluorescent] (active) and 8.91 µM [fluorescent] (active) and 15.8 µM [fluorescent] (active) | Potency [13]: 11.2 µM [fluorescent] (active) and 17.8 µM [fluorescent] (active) | Potency [14]: 11.2 µM [fluorescent] (active) and 17.8 µM [fluorescent] (active) and 15.8 µM [fluorescent] (active) | Potency [15]: inactive | Potency [17]: inactive

Cc1ccc(C)c(O)c1
Potency [1]: inactive | Potency [2]: inactive | Potency [3]: inactive | Potency [4]: inactive | Potency [5]: inactive | Potency [6]: inactive | Potency [7]: inactive | outcome [8]: inactive | Potency [9]: inactive | Potency [10]: inactive | Potency [11]: inactive | Potency [12]: inactive | Potency [13]: inactive | Potency [14]: inactive | Potency [15]: inactive | Potency [16]: inactive | Potency [17]: inactive | Potency [18]: inactive | Potency [19]: inactive

Nc1cc(Cl)c(N)c(Cl)c1
Potency [1]: inactive | Potency [2]: inactive | Potency [3]: inactive | Potency [4]: inactive | Potency [6]: inactive | Potency [7]: inactive | outcome [8]: inactive | Potency [9]: inactive | Potency [10]: inactive | Potency [11]: inactive | Potency [12]: inactive | Potency [14]: inactive | Potency [15]: inactive | Potency [16]: inactive | Potency [17]: inactive | Potency [18]: inactive | Potency [19]: inactive

CN(C)CCCN1c2ccccc2Sc2ccc(Cl)cc21
Potency [1]: 10.9 µM (active) | Potency [2]: inactive | Potency [3]: inactive | Potency [4]: inactive | Potency [6]: inactive | Potency [7]: inactive | outcome [8]: inactive | Potency [9]: inactive | Potency [10]: inactive | Potency [11]: inactive | Potency [12]: inactive | Potency [13]: inactive | Potency [14]: inactive | Potency [15]: inactive | Potency [16]: inactive | Potency [17]: inactive
